Shown are actives, neighbours in structure and some others; about 4.1% of the full set was active somewhere.
hgDAF-12 ag: activates the H. glycines DAF-12 receptor ligand-binding domain. activation, % at 6.8 µM. HEK293 GAL4-hgDAF12 UAS-luciferase reporter, agonist luminescence; normalized to butyrate control. 370,000 compounds, 1.8% hits. AID 687014;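 active = activation above a cutoff set at the mean of all screened compounds plus 3 SD, cut at about 10% in these data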;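 note: 0% = DMSO wells and 100% = sodium butyrate wells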
ssDAF12 agonist: activates DAF-12 receptor from parasite S. stercoralis; 370,000 compounds, 1% hits; AID 652126; activation, % at 6.8 µM; HEK293 ssDAF-12/GRIP1 lit1-tk-luc reporter, luminescence; % of 3 µM dafachronic acid response;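 active = activation above the mean over all tested compounds plus 3 SD, cut at about 0.9% in these data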;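 note: 0% = DMSO-only wells and 100% = 3 µM delta7-dafachronic acid wells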
hcDAF12 agonist: activators of H. contortus DAF-12 nuclear receptor; HEK293 hcDAF-12 lit1-tk-luc reporter, luminescence; 0% DMSO, 100% Δ7-dafachronic acid; 370,000 compounds, 1.4% hits; activation, % at 6.8 µM; AID 652067;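 active = activation above the mean of all tested compounds plus 3 SD, cut at about 5.5% in these data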;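 note: 100% = response to 3 µM Δ7-dafachronic acid high control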
DAX1 inh-1: inhibitors of human orphan nuclear receptor DAX1 (NR0B1); inhibition, % at 6.75 µM; 340,000 compounds, 0.99% hits; HEK293 Gal4-DAX1 luciferase reporter, luminescence; P51843;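 active = inhibition above the mean over all tested compounds plus 3 SD, cut at about 4.2% in these data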;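 note: 0% = DAX1-transfected cells with DMSO and 100% = empty-vector control cells with DMSO; inhibition shows as a rise in luminescence from relieved DAX1 repression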
Target sequence (P51843 207-470 limits assumed): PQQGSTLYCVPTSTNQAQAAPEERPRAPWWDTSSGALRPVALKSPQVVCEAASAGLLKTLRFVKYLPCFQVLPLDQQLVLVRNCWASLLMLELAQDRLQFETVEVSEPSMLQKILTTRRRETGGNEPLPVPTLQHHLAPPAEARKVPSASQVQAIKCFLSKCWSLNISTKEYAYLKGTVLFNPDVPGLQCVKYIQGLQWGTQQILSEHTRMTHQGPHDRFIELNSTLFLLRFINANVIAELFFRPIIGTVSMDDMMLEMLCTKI
DAX1 inh-2: inhibitors of DAX1 repression of SF-1 activated StAR promoter. HEK293T StAR-luciferase reporter, SF-1/DAX-1 repression relief. inhibition, % at 6.8 µM. AID 652010. 370,000 compounds, 1.1% hits;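 active = inhibition above the mean over all tested compounds plus 3 SD, cut at about 3.6% in these data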;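 note: 0% = DAX-1 cells with DMSO and 100% = cells lacking DAX-1 with DMSO; higher inhibition means more luminescence from relief of DAX-1 repression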
* = called active by the depositor; nt = no result shown; ! = not active in a repeat.

SMILES	hgDAF-12 ag	ssDAF12 agonist	hcDAF12 agonist	DAX1 inh-1	DAX1 inh-2
CC/C(=N\Nc1ccccc1)c1c(O)[nH]c(=O)[nH]c1=O	2.2	-1.2	1.1	2.0	0.5
COc1cccc2c1C(=O)c1c(O)c3c(c(O)c1C2=O)CC(O)(C(C)=NO)CC3OC1CC(N)C(O)C(C)O1 (stereo unspecified)	3.2	1.9*	4.8	-2.8	-2.8
Cc1cc(N2CCNC[C@H]2C)ccc1N1CC[C@@H](O)C1	2.6	-0.5	3.5	nt	-0.8
CCc1cc2c(N3CCN(C)CC3)ncnc2s1	-2.1	-1.1	-0.5	0.1	0.2
Cc1cc(O)c2c(c1)C(=O)[C@@]13C(=C2O)C(=O)[C@H]2C(O)[C@@H]1[C@H]1C(O)[C@@H]3C(=O)C3=C(O)c4c(O)cc(C)cc4C(=O)[C@@]312 (stereo partly specified)	-10.7	-1.4	-2.7	nt	-5.2
Cc1ccccc1-n1c(O)c(/C=N/NC(=O)c2ccncc2)c(=O)[nH]c1=O	-0.5	-1.3	0.5	4.4*	0.1
CC(C)C[C@H]1COc2cccc(N3CCN(C)CC3)c2S(=O)(=O)N1	1.3	-1.1	-1.1	nt	4.2*
Cc1cc(N2CCNC[C@@H]2C)ccc1N1CCN[C@H](C)C1	-0.8	-0.4	1.2	nt	0.2
CCCC(C)C1C(C#N)=C(N)Oc2c1c(=O)oc1ccccc21 (stereo unspecified)	-0.6	-0.6	-1.4	1.2	-0.5
N#CC12CC(=O)N1Cc1cnnn1-c1ccccc12 (stereo unspecified)	2.2	-0.7	1.6	nt	-0.6
CCN1CCN(c2ncnc3ccc(Br)cc23)CC1	5.1	-0.9	-1.1	4.4*	-0.4
COc1ccc(C(=O)C2CCCN(CC3CCCCC3)C2)cc1OC (stereo unspecified)	3.9	-0.6	2.0	nt	3.9*
CC(C)Oc1ccc(C2C(C#N)=C(N)Oc3c2c(=O)oc2ccccc32)cc1 (stereo unspecified)	0.5	-1.1	-0.1	-0.4	0.4
N#CCC[C@@H]1CC[C@]2(CCCN(Cc3ccncc3)C2)O1	-0.8	-1.1	0.7	nt	0.3
CC(C)C1C(C#N)=C(N)Oc2c1c(=O)oc1ccccc21 (stereo unspecified)	-2.3	-1.0	0.2	0.4	4.0*
CCCCn1c(O)c(C(=O)/C=C/c2c[nH]c3ccccc23)c(=O)[nH]c1=O	-1.7	-0.9	6.0*	0.9	0.3
COc1ccc(NC(=S)NC(NC(=O)CF)C(Cl)(Cl)Cl)cc1[N+](=O)[O-] (stereo unspecified)	4.4	-2.2	-0.9	4.6*	0.0
CC1=C2CCC3C(CCC4=CC(=O)CCC43C)C2CC1 (stereo unspecified)	-1.5	-1.1	-2.3	-0.8	0.3
COc1cccc(-n2c(=S)[nH]c3ccccc3c2=O)c1	-0.5	-1.7	2.9	-0.9	-0.5
Cc1cc(S(N)(=O)=O)ccc1N=Cc1c(O)n(-c2ccccc2)c(=O)[nH]c1=O	-1.7	0.1	1.1	2.9	0.1
Cc1ccc(-c2nn(Cc3ccccc3)cc2C(=O)O)cc1	1.4	-0.2	2.7	5.3*	-0.3
CC(C)(C)n1nnnc1C1CN=C(c2ccccc2)c2cc(Cl)ccc2N1 (stereo unspecified)	1.5	-1.3	-1.6	nt	0.1
CCCC1C(C#N)=C(N)Oc2c1c(=O)oc1ccccc21 (stereo unspecified)	1.4	-1.3	-1.6	4.6*	0.6
COc1ccccc1N1CCN(Cc2ccc(F)cc2)CC1	0.4	-1.1	-0.9	-0.2	-0.1
O=C(O)c1cc(S(=O)(=O)N2CC3CC(C2)c2cccc(=O)n2C3)ccc1F (stereo unspecified)	2.1	-2.1	-1.1	nt	0.5
SMILES	hgDAF-12 ag	ssDAF12 agonist	hcDAF12 agonist	DAX1 inh-1	DAX1 inh-2
O=c1[nH]c2ccccc2n1C1CCN(C(c2nnnn2-c2ccc3c(c2)OCCO3)C2CC2)CC1 (stereo unspecified)	-0.3	-1.2	-1.8	nt	-2.7
Cc1ccc(-n2c(O)c(C=NCc3ccccn3)c(=O)[nH]c2=S)cc1	2.8	-0.9	-0.4	5.1*	0.4
CC(C)(C)n1nnnc1C(C1CC1)N1CCC2(CC1)C(=O)NCN2c1ccccc1 (stereo unspecified)	-4.0	-1.1	-1.5	nt	-1.7
O=C(Cn1nc(-c2ccc(Cl)cc2)ccc1=O)N1CCC2(CC1)OCCO2	-3.2	0.3	-1.0	4.4*	0.3
N#Cc1ccc(NC(=S)N2Cc3cc(Br)ccc3-n3nncc3C2)cc1	1.5	-0.6	-1.4	nt	-1.1
CCCCCn1c(=O)c(C(=O)Nc2ccccc2)c(O)c2ccccc21	0.5	-0.3	7.8*	-0.5	0.1
c1ccc(CN2CCc3nc4ccccc4cc3C2)cc1	12.5*	-0.7	0.9	2.0	0.1
COC(=O)C1=C(c2c(C)noc2C)C[C@@H]2CC[C@H]1N2C(=O)N1CCc2cc(OC)c(OC)cc2C1	nt	nt	nt	0.8	nt
O=C(Nc1ccccc1)c1c(O)c2c(n(Cc3ccco3)c1=O)CCCC2	1.7	0.0	5.5	4.3*	-0.5
CCCCn1c(=O)c(C(=O)NCCc2ccccc2)c(O)c2ccccc21	0.8	-1.9	-2.1	5.1*	-0.1
C=CCCC[C@@H]1OC(=O)CNC(=O)C([C@@H](C)CC)NC(=O)[C@@H]2CCCN2C(=O)C([C@@H](C)CC)OC(=O)[C@H](Cc2ccccc2)N(C)C(=O)[C@H](C(C)C)NC(=O)C1(C)C (stereo partly specified)	-2.1	-1.0	-1.3	nt	0.0
COc1ccc(-c2cc(=NCCCCCC(=O)O)c3cc(C)ccc3o2)cc1	10.6*!	-0.8	2.5	0.7	2.4
CC(C)(C)n1nnnc1C1CN=C(c2ccccc2)c2ccccc2N1 (stereo unspecified)	10.8*	-0.7	0.8	nt	0.9
CC(C)(C)Cc1nnc(NC(=O)COc2ccc(Cl)cc2Cl)o1	-1.6	-1.7	-0.2	nt	nt
COc1ccc(CN2CCN(c3ccccc3F)CC2)cc1O	0.5	-1.2	-1.1	4.5*	0.0
Cc1cc(C)c(-n2c(O)c(/C=N/NC(=O)c3ccncc3)c(=O)[nH]c2=O)c(C)c1	-0.7	-1.3	-0.7	nt	1.1
NC(=S)N/N=C/c1coc2ccccc2c1=O	2.7	1.2*	-0.1	-1.0	0.0
CNC(=O)c1cccn(Cc2ccc(C(F)(F)F)cc2)c1=O	-3.6	2.4*	0.1	1.0	-0.7
CC1CC(C)CN(C(=O)COC(=O)c2cn(C)c3ccccc23)C1 (stereo unspecified)	0.3	-1.1	-0.3	-1.2	0.3
Cc1ccc(S(=O)(=O)CC(=O)c2cc(C)c(OC(=O)N(C)C)c(C)c2)cc1	0.6	-0.7	-1.6	-0.8	-0.6
O=C(Nc1nccs1)c1c(O)c2c(n(Cc3ccco3)c1=O)CCCC2	1.1	1.3*	4.8	1.3	0.2
CC/C(=N\Nc1cccc2ccccc12)c1c(O)[nH]c(=O)[nH]c1=O	1.3	1.3*	1.9	-2.5	-0.8
O=C(NC1CN2CCC1CC2)c1cc(-c2ccc(Cl)cc2)nc2ccccc12 (stereo unspecified)	2.2	-0.6	3.5	nt	3.5

Source: PubChem BioAssay
